From PubChem BioAssay
GLD-1 RNA inh – GLD-1/TGE RNA complex disruptors, primary screen, biochemical, fluorescence polarization; actives 0.44% (n = 320,000); AID 2280, 2010; Female germline-specific tumor suppressor gld-1 (Caenorhabditis elegans), Q17339; inhibition, % at 5.96 µM; purified GLD-1 + fluorescein TGE RNA;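 active means percent inhibition above a per-plate cutoff, the plate mean of test compounds plus 3 SD, cut at about 30% in these data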;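 further: 0% = DMSO wells with GLD-1 and probe and 100% = wells lacking GLD-1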
IDE cell activ – human IDE activators in live cells, primary screen, fluorescence polarization, HEK cells, FAbeta-B substrate; Insulin-degrading enzyme (Homo sapiens), P14735; FAbeta-B cleavage; 0% vehicle, 100% cell-free pure enzyme wells; activation, % at 5.96 µM; actives 0.073% (n = 340,000);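 active means activation above the mean of all tested compounds plus 3 SD, set per screening campaign, cut at about 17% in these data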
BCLXL inh – inhibitors of human Bcl-xL, primary screen, biochemical, fluorescence polarization, HTS; Bcl-2-like protein 1 (Homo sapiens), Q07817; GST-Bcl-xL / FITC-Bim BH3 peptide fluorescence polarization; actives 0.7% (n = 320,000); inhibition, % at 10.9 µM;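 active means inhibition above the mean of all tested compounds plus 3 SD, cutoff set per campaign, cut at about 30% in these data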;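 further: 0% = DMSO wells and 100% = unlabeled Bim-BH3 peptide competitor; inhibitors lower millipolarization by displacing the labeled peptide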
Target sequence (Q07817 whole entry, looked up): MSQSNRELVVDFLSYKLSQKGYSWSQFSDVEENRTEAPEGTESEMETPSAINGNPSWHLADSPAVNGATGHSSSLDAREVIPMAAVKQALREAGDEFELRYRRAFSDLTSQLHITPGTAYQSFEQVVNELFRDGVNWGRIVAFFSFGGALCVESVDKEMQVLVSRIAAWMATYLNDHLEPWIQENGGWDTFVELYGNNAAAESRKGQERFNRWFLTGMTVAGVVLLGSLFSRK
IDE inh – human IDE inhibitors in live cells, primary screen, fluorescence polarization, HEK cells, FAbetaB substrate. inhibition, % at 5.59 µM. FAbetaB cleavage. AID 434962, 2010. actives 0.41% (n = 320,000). Insulin-degrading enzyme (Homo sapiens), P14735;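 active means percent inhibition above the average of all tested compounds plus 3 SD, set per screening campaign, cut at about 16% in these data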;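 further: IDE supplied by intact live HEK cells; FP after avidin binding of uncleaved biotin substrate so inhibition keeps polarization high; 0% = DMSO wells and 100% = 60 µM reference IDE inhibitor Ii1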
MCL1 BIM primary – inhibitors of MCL1 binding to BIM-BH3, primary screen, biochemical, fluorescence polarization; Induced myeloid leukemia cell differentiation protein Mcl-1 (Homo sapiens), Q07820; GST-MCL1 / FITC-Bim-BH3 fluorescence polarization; inhibition, % at 10.9 µM; actives 0.68% (n = 320,000); AID 2057, 2009;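 active means inhibition above the mean inhibition of all tested compounds plus 3 SD, set per campaign, cut at about 40% in these data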;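 further: 0% = DMSO wells and 100% = unlabeled Bim-BH3 peptide control; higher means more loss of mP so more displacement of Bim peptide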
Target sequence (Q07820 whole entry, looked up): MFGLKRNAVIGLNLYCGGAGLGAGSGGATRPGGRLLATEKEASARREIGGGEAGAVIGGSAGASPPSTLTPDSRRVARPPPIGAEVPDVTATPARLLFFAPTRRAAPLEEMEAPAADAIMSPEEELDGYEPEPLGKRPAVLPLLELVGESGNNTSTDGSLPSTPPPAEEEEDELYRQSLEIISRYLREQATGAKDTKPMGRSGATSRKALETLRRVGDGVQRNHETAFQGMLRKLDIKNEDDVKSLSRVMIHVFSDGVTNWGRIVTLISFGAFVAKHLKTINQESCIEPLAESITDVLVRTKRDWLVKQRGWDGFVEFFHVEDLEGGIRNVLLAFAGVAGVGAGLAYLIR
MEX-5 binding – MEX-5 zinc finger RNA-binding disruptors – biochemical, C. elegans, fluorescence polarization, MLPCN library, primary screen; actives 0.38% (n = 300,000); MEX-5/FITC-TCR2 RNA binding; stronger effect = lower value; AID 1832, 2009; Zinc finger protein mex-5 (Caenorhabditis elegans), Q9XUB2; activity score (negative = inhibition of binding), % at 10 µM;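 active means inhibition past about -25% in most replicates, and total fluorescence under double the plate's negative control median, limit read from the data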;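 further: 0% = DMSO and -100% = 5 µM competing unlabeled TCR2 RNA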
Active calls of the source: *; nt = no result given. This is a sample that favours compounds with a hit; in the whole collection about 1.5% have one here.

SMILES	GLD-1 RNA inh	IDE cell activ	BCLXL inh	IDE inh	MCL1 BIM primary	MEX-5 binding
CC1=CC2(C#N)C3(N=C(N)C2(C#N)C(c2ccccc2)N1)OCCO3 (stereo not given)	nt	3.0	nt	nt	nt	nt
O=C1COc2ccc(C(=O)COc3ccc(Cl)cc3Br)cc2N1	1.9	-2.5	-0.1	2.7	-3.1	0.9
O=C(Nc1ccc2nc(-c3ccco3)c(-c3ccco3)nc2c1)NC1CC1	nt	0.5	nt	nt	nt	-0.5
COc1ccc(Nc2nc(-c3cccs3)cs2)c(OC)c1	13.8	-4.2	1.5	7.0	2.6	-1.1
CCOc1cc(-c2cc(-c3ccc(C)cc3)nc(N)c2C#N)ccc1O	14.8	-0.9	30.3*	8.8	20.8	-4.3
COc1ccccc1OCCNC(=O)CCNS(=O)(=O)c1ccc(C)cc1	nt	-5.0	nt	nt	nt	nt
O=C(O)c1ccc2nc(-c3ccco3)c(-c3ccco3)nc2c1	nt	3.9	nt	nt	nt	-28.8*
CCOC(=O)c1nnn(CC(=O)NC(=O)Nc2ccccc2)c1C(=O)OCC	18.4	1.8	53.2*	0.8	28.2	-3.1
O=C(c1ccccc1)c1coc(-c2ccccc2)c1	nt	-1.7	nt	nt	nt	nt
Cc1ccc(NC(=O)/C(=C\c2ccc([N+](=O)[O-])cc2)NC(=O)c2ccccc2)cc1	1.7	1.7	3.8	-0.1	-2.8	1.4
C#CCOCCOCCOCCNc1nc(N2CCN(C(=O)[C@H]([C@@H](C)CC)n3cc([C@@H](N)CO)nn3)CC2)nc(N2CCN(C(=O)[C@H]([C@@H](C)CC)n3cc([C@@H](N)CC(C)C)nn3)CC2)n1	20.8	1.8	43.4*	-0.4	42.6*	-38.4*
CC(=O)N(C)c1ccc(OCC(O)Cn2c(C)nc3ccccc32)cc1 (stereo not given)	4.9	1.3	-5.1	-0.1	1.7	-0.5
O=C(NCCN1CCN(C(=O)Nc2ccccc2)CC1)Nc1ccccc1	8.0	1.5	112.1*	2.4	3.4	0.7
C#CCOCCOCCOCCNc1nc(N2CCN(C(=O)CCCCCCCCCCNC(=O)Cn3cc(C[C@@H](C)O)nn3)CC2)nc(N2CCN(C(=O)CCCCCCCCCCNC(=O)[C@@H]([C@H](C)CC)n3cc(CCCCCN)nn3)CC2)n1	2.9	26.2*	10.0	10.3	11.3	nt
CC(=O)c1ccc(-c2ccc(/C=C(/Sc3n[nH]c(C)n3)C(=O)O)o2)cc1	-21.7	-4.0	-7.7	5.2	-15.5	-35.0*
CCN1C(=O)/C(=C/c2c(C)nn(C)c2C)SC1=S	-15.3	-1.9	-19.1	2.5	-16.8	-30.2*
Cc1ccsc1C1NC(=O)c2c(sc3c2CCN(C)C3)N1 (stereo not given)	-32.3	-7.8	37.3*	11.9	30.9	-5.2
O=C1NC(=Nc2ccc(O)cc2)S/C1=C/c1ccco1	2.2	7.7	11.3	-0.2	14.0	-2.0
COc1ccc(N(C(=O)Cn2nnc(-c3ccc(F)cc3)n2)C(C)C(=O)NC2CCCC2)cc1OC (stereo not given)	-6.8	-2.4	-2.4	6.9	-4.4	0.9
COc1ccc2c(c1)CCCC21NC(=O)N(CC(=O)N2CC(C)OC(C)C2)C1=O (stereo not given)	6.4	-1.6	nt	-0.8	nt	nt
COc1ccccc1C(=O)Nc1ccnn1C1CCN(C)CC1	6.3	5.8	0.6	-1.9	-0.4	nt
Cc1ccc(NC(=O)CN(C)C(=O)c2ccccc2Sc2ccccc2C#N)cc1	-1.4	2.9	-1.6	1.0	-1.0	0.6
C#CCOCCOCCOCCNc1nc(N2CCN(C(=O)CCCCCCCCCCNC(=O)[C@H]([C@@H](C)CC)n3cc(CCCCN=C(N)N)nn3)CC2)nc(N2CCN(C(=O)CCCCCCCCCCNC(=O)[C@@H]([C@H](C)O)n3cc(C)nn3)CC2)n1	-1.7	50.6*	3.8	-1.4	6.2	nt
CN1C(=O)[C@@H]2C[C@@]3([C@@]45C[C@H]6C(=O)N(C)[C@@H](Cc7ccccc7)C(=O)N6[C@@H]4Nc4ccccc45)c4ccccc4N[C@H]3N2C(=O)[C@@H]1Cc1ccccc1	-1.8	1.3	4.8	-5.4	10.9	-0.4
Cc1cccc(NC(c2ccc(C)s2)c2ccc3ccc(C)nc3c2O)n1 (stereo not given)	6.7	-12.8	14.3	22.4*	23.2	-0.9
SMILES	GLD-1 RNA inh	IDE cell activ	BCLXL inh	IDE inh	MCL1 BIM primary	MEX-5 binding
COC(=O)/C=c1/s/c(=C(/C#N)C(=O)N2CCCCC2)n(-c2ccccc2)c1=O	-4.0	-4.4	6.3	-2.0	10.6	-4.5
N#CC(C#N)=C1C=C2C=C(N3CCCCC3)CCC2CC1 (stereo not given)	29.3	nt	35.4*	-30.4	36.8	nt
CC(C)OCCCn1c(-c2ccco2)nc2nc3ccccc3nc21	14.0	-9.1	34.6*	6.6	24.9	nt
COc1ccccc1N/C=C/C(=C(C#N)C#N)N(C)C	-6.9	1.9	2.4	-1.0	11.0	0.4
CC(C)CN1CCC(=O)N([C@H](CO)c2ccccc2)CC1	-14.6	36.7*	1.6	3.4	-6.4	0.5
COc1ccc(CC(=O)N2CCN(S(=O)(=O)c3cc(Cl)ccc3Cl)CC2)cc1	-0.5	3.1	0.2	-0.4	-7.2	nt
CCOc1ccc(C(C(=O)NC2CCCC2)N(CCCO)C(=O)c2ccc(-c3ccccc3)[nH]2)cc1 (stereo not given)	-3.3	-0.4	6.3	13.6	6.1	-1.0
O=C(c1ccc(F)cc1)[C@@H]1[C@@H](C(=O)c2ccccc2)[C@@]2(C(=O)Nc3ccccc32)[C@H]2c3ccccc3C=CN12	34.4*	nt	26.7	1.6	2.8	2.2
CC(=O)c1cccc(NS(=O)(=O)c2ccc3c(c2)N(C(C)=O)CCO3)c1	-2.1	2.4	4.0	-0.6	-2.3	1.1
Cc1ccc(NC(=O)c2ccc(Cl)c(S(=O)(=O)N3CCc4ccccc43)c2)nc1	nt	5.3	nt	nt	nt	nt
Cc1ccc(C(=O)NC(=S)NCc2ccccc2)cc1Br	-3.7	nt	3.2	-1.2	13.3	1.2
